Source: PubChem BioAssay
Values without a mark were called inactive. How the calls were made is not given here.

These compounds were tested against Pantothenate synthetase (Mycobacterium tuberculosis (strain ATCC 25618 / H37Rv)) (UniProt P9WIL5) (assay: Coupled enzyme confirmation of inhibitors against recombinant Mtb PanC (AID 375;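 further: 0% = full reaction with vehicle and 100% = no enzyme background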)). Settings: coupled enzyme assay; at 10 µM, hits give high values.
Sequence of Pantothenate synthetase (Mycobacterium tuberculosis (strain ATCC 25618 / H37Rv)) (P9WIL5 whole entry, looked up): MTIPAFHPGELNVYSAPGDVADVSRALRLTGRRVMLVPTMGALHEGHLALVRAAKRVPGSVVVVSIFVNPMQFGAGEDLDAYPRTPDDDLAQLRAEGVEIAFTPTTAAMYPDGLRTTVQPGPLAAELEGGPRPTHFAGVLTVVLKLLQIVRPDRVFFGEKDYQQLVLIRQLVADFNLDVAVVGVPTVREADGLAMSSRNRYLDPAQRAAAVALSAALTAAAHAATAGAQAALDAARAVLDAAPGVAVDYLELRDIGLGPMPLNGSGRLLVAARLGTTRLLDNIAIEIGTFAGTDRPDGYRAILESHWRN
Work on `Cc1cc(NS(=O)(=O)c2ccc(NC(=O)COc3ccc(Cl)cc3)cc2)no1` yielded an inhibition of 9%.
In the case of `COc1cc(/C=N/n2cnnc2)ccc1OCC(=O)N1CCOCC1`, the inhibition is reported as 0%.
`COCCn1c(CN(Cc2ccccc2)Cc2ccccc2)nc2c1c(=O)n(C)c(=O)n2C` showed an inhibition of 0%.
`CC(=O)Nc1c(O)nc(SCC(=O)Nc2nnc(CC(C)C)s2)[nH]c1=O` gave an inhibition of 9%.
`c1ccc2c(c1)c1c3n2CCNC3CCC1` (stereo not given) showed an inhibition of 0%.
With `Cc1ccc(NC(=O)CC2C(=O)NC3CCCCC3N2C(=O)c2ccc(F)cc2)cc1C` (stereo not given) the inhibition was 4%.
In the case of `CCn1nnnc1SCC(=O)Nc1nnc(C(C)C)s1`, the inhibition is reported as 3%.
In the case of `COc1ccc(OC)c(NC(=O)CSc2nnc(Cc3cccn3C)n2-c2ccc(F)cc2)c1`, the inhibition is reported as 0%.
With `CC(C)(C)C1CCc2c(sc3c2C(=O)NC(c2ccco2)N3)C1` (stereo not given) the inhibition was 2%.
Work on `CCOC(=O)CNC(=O)CSc1nnnn1-c1cc(C)ccc1C` yielded an inhibition of 10%.
`CC(=O)Oc1cccc(/C=c2\sc3nc(-c4ccco4)nn3c2=O)c1` gave an inhibition of 8%.
`Cc1ccc2[nH]c3c(c2c1)CCc1cn[nH]c1-3` was tested, and the inhibition was 0%.
Work on `CCCc1cc(Nc2cccc(OC)c2)n2ncnc2n1` yielded an inhibition of 0%.
`CC(=O)NCCc1nc2ccccc2[nH]1` was tested, and the inhibition was 0%.
`O=C(C1CCC1)N1CCc2cc(S(=O)(=O)N3CCc4ccccc4C3)ccc21` was tested, and the inhibition was 7%.
`CCOc1ccc(OCc2cccc(C(=O)O)c2)cc1` gave an inhibition of 6%.
`COc1ccc(N2CCN(c3nc4c(c(=O)[nH]c(=O)n4C)n3CCCc3ccccc3)CC2)cc1` gave an inhibition of 13%.
Compound `CCOC(=O)C(C)(C)Sc1nc2c(cnn2-c2ccc(C)cc2)c(=O)[nH]1` has an inhibition of 0%.
`COc1ccc(C(=O)N2CCN(C3CCC(c4ccccc4)CC3)CC2)cc1OC` (stereo not given) was tested, and the inhibition was 2%.
`COCCCNC(=O)CC1Oc2ccccc2NC1=O` (stereo not given) showed an inhibition of 0%.
`O=C(c1ccco1)N1CCN(c2c(-c3ccccc3)c3cc(Cl)ccc3[nH]c2=O)CC1` was tested, and the inhibition was 5%.
`CC(=O)NCc1ccc(C(=O)CSc2nnc(-c3ccncc3)n2Cc2ccccc2)o1` showed an inhibition of 16%.
`Cc1nc2ccccc2cc1C(=O)NCc1ccco1` gave an inhibition of 0%.
`Cc1ccc2[nH]c3c(N4CCOCC4)ncnc3c2c1` showed an inhibition of 0%.
`CC(C)(C)c1ccc2c(c1)OCC(C(=O)O)O2` (stereo not given) showed an inhibition of 4%.
In the case of `COc1ccc(-c2nnc(SCCC(=O)O)n2-c2ccccc2)cc1`, the inhibition is reported as 0%.
Compound `Cc1ccc(S(=O)(=O)N2CCN(C(=O)CN3CCOCC3)C2C(C)C)cc1` (stereo not given) has an inhibition of 0%.
For `O=C(CSc1nc2ccccc2[nH]1)c1ccc2c(c1)OCO2`, the inhibition was 0%.
With `CCOC(=O)C(C)n1cnc2c(nnn2Cc2ccc(C)cc2)c1=O` (stereo not given) the inhibition was 0%.
In the case of `O=C(Nc1cccc(C(F)(F)F)c1)c1cccnc1N1CCCC1`, the inhibition is reported as 4%.
Work on `COc1ccc(-c2nnc(SCC(=O)Nc3sc4c(c3C#N)CCC4)n2CC2CCCO2)cc1` (stereo not given) yielded an inhibition of 0%.
Work on `COc1ccc(NC(=O)C2CCCCN2S(=O)(=O)c2ccc(F)cc2)cc1` (stereo not given) yielded an inhibition of 0%.
`NC(=O)C1CCN(c2nc(-c3ccccc3)nc3ccccc23)CC1` showed an inhibition of 0%.
Work on `CCCCOc1ccc(CC(=O)NO)cc1` yielded an inhibition of 9%.
With `CCN(CC)c1ccc2c(c1)C(=O)N(C)C2=O` the inhibition was 7%.
`CC1=C(C(=O)Nc2ccccc2)C(c2ccccn2)n2nc(CCCO)nc2N1` (stereo not given) gave an inhibition of 7%.
For `COCCNC(=O)c1ccc(Cl)c(Cl)c1`, the inhibition was 0%.
`O=S(=O)(NCCc1csc(-c2ccccc2)n1)c1ccc2c(c1)OCCO2` gave an inhibition of 4%.
`COc1cccc(NC(=O)C2CCCN(S(=O)(=O)c3cccc4cccnc34)C2)c1` (stereo not given) gave an inhibition of 0%.
`CCCNC(=O)CS(=O)(=O)Cc1nc(-c2cccc(OC)c2)oc1C` gave an inhibition of 0%.
